Potency and affinity values are given separately. Values without a mark were called inactive.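 How the source made its calls: active means every repeat run showing a signal drop whose fitted half-maximal concentration is at most twice the top tested concentration; inconclusive means repeat runs disagree, or flat partial drop, or poor fit; inactive means the rest.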
Assay: HEK293T cytotoxicity, dose response, cytotoxicity control for miR-122 modulator project, cell-based, activator set, cherry-pick (AID 720690);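 further: 0% = neutral control wells and -100% = MG132 cytotoxic control wells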
Conditions: HEK293T viability, CellTiter-Glo luminescence, 48 h; series mostly up to 26 µM; activity change, negative = cytotoxicity: at the top concentration

Row | Structure (SMILES) | activity change, negative = cytotoxicity
1 | COC(=O)C[C@H]1CC[C@@H]2[C@@H](COc3ccc(NC(=O)Nc4ccc(Cl)cc4)cc3C(=O)N2C)O1 | -8.59%
2 | CCC(=O)N(C)C[C@@H]1[C@@H](c2ccccc2)[C@H](CO)N1Cc1cccnc1 | -14.6% [at 23.5 µM]
3 | COc1cccc(CNC(=O)C[C@H]2CC[C@@H]3[C@@H](COc4ccc(NC(C)=O)cc4C(=O)N3C)O2)c1 | -11.6%
4 | CN1[C@@H](CO)[C@@H]2c3ccccc3N(C(=O)Nc3cc(F)ccc3F)C[C@@H]21 | -20.7%
5 | CCCC(=O)Nc1ccc2c(c1)C(=O)N(C)[C@@H]1CC[C@H](CC(=O)NCC(F)(F)F)O[C@H]1CO2 | 5.51%
6 | COc1cc(-c2nnc3sc(C4CCCCC4)nn23)cc(OC)c1OC | -26%
7 | COc1cccc(CNC(=O)C[C@H]2CC[C@@H]3[C@H](COc4ccc(NC(C)=O)cc4C(=O)N3C)O2)c1 | -12.8%
8 | CC(C)C(=O)Nc1ccc2c(c1)C(=O)N(C)[C@H]1CC[C@@H](CC(=O)NCc3ccccc3F)O[C@H]1CO2 | -2.13% [at 23.5 µM]
9 | C/C=C/c1ccc([C@H]2[C@H](CO)N[C@@H]2CN(CC)C(=O)c2cccnc2)cc1 | -12.1%
10 | CO[C@@H]1CN(C)C(=O)c2cc(NC(=O)NC(C)C)ccc2OC[C@H](C)N(Cc2cncnc2)C[C@H]1C | 3.49%
11 | CCN(C[C@H]1[C@@H](c2ccccc2)[C@@H](CO)N1C(=O)COC)S(C)(=O)=O | -9.87%
12 | CC(C)(C)c1ccc(S(=O)(=O)NCCc2ccncc2)cc1 | -16.2%
13 | COCC(=O)N(C[C@H]1N[C@@H](CO)[C@@H]1c1ccc(C2=CCCC2)cc1)C(C)C | -19.8%
14 | Cc1ccc(S(=O)(=O)Nc2ccc3c(c2)C(=O)N(C)[C@@H]2CC[C@@H](CC(=O)NCCc4ccncc4)O[C@@H]2CO3)cc1 | -7.64%
15 | CN(C)CCCNC(=O)C[C@H]1CC[C@H]2[C@H](COc3ccc(NC(=O)c4cccc(F)c4)cc3C(=O)N2C)O1 | -18.8%
16 | O=C(CNCCC1=CCCCC1)Nc1ccccc1N1CCCCCC1 | -25.6%
17 | CCC(=O)N1[C@H](CO)[C@H]2c3ccccc3N(C(=O)CC(F)(F)F)C[C@H]21 | -6.13% [at 23.5 µM]
18 | CN1C(=O)c2cc(NC(=O)c3cccc(F)c3)ccc2OC[C@H]2O[C@@H](CC(=O)O)CC[C@@H]21 | -1.64%

Row | Structure (SMILES) | activity change, negative = cytotoxicity
19 | COc1ccc(C(=O)C2CCCN(Cc3cccn3-c3ccccn3)C2)c(OC)c1 (stereo not given) | -32.3%
20 | COCC(=O)N1[C@@H](CO)[C@@H]2c3ccccc3N(C(=O)C3CC3)C[C@@H]21 | 0.653%
21 | CCC(=O)N1[C@@H](CO)[C@@H](c2ccccc2)[C@@H]1CN(C(C)C)S(C)(=O)=O | 9.06%
22 | CCC(=O)N1[C@H](CO)[C@@H](c2ccccc2)[C@@H]1CN(C(C)C)S(C)(=O)=O | 1.18%
23 | CN1C(=O)c2cc(NS(C)(=O)=O)ccc2OC[C@@H]2O[C@H](CC(=O)O)CC[C@H]21 | -4.45% [at 23.5 µM]
24 | CN1C(=O)c2cc(NC(=O)Cc3ccccc3)ccc2OC[C@@H]2O[C@@H](CC(=O)O)CC[C@H]21 | -1.92% [at 23.5 µM]
25 | O=C(C1CCCC1)N1C[C@H]2[C@@H](c3ccccc31)[C@H](CO)N2C(=O)Nc1cccc(F)c1 | 0.05%
26 | CC(C)C#Cc1ccc2c(c1)O[C@H](CN(C)C(=O)c1ccncc1)[C@H](C)CN([C@H](C)CO)S2(=O)=O | 1.9%
27 | CN1C(=O)c2cc(NC(=O)c3cccs3)ccc2OC[C@@H]2O[C@@H](CC(=O)O)CC[C@H]21 | -1.12% [at 23.5 µM]
28 | COCC(=O)Nc1ccc2c(c1)C(=O)N(C)[C@@H]1CC[C@H](CC(=O)NCCCN(C)C)O[C@H]1CO2 | -12.7%
29 | CCCNC(=O)C[C@@H]1CC[C@@H]2[C@@H](COc3ccc(NC(=O)Nc4ccccc4F)cc3C(=O)N2C)O1 | 6.7%
30 | C[C@@H]1CN([C@@H](C)CO)C(=O)c2cccc(NC(=O)Nc3ccc4c(c3)OCO4)c2O[C@@H]1CN(C)Cc1ccc(Oc2ccccc2)cc1 | -15.5%
31 | CCC(=O)Nc1ccc2c(c1)C(=O)N(C)[C@@H]1CC[C@H](CC(=O)NCCN3CCCCC3)O[C@H]1CO2 | -0.622%
32 | CN(Cc1ccccc1)C(=O)COC(=O)c1ccccc1Nc1ccccc1 | -0.674%
33 | CC(C)CC#Cc1ccc2c(c1)O[C@H](CN(C)C(=O)c1cnccn1)[C@H](C)CN([C@@H](C)CO)S2(=O)=O | 2.29%
34 | O=C(Nc1ccc(Cl)c(C(F)(F)F)c1)c1ccco1 | -1.21%
35 | C[C@@H]1CN([C@@H](C)CO)S(=O)(=O)c2ccc(C#Cc3ccncc3)cc2O[C@@H]1CN(C)C(=O)C1CCOCC1 | -7.81%
